The whole screen tested about 46,000 compounds, of which about 430 (0.93%) were called active. The sample holds actives, similar compounds and a random draw of the others, so the mix is not that of the screen. A number with no mark means an inactive call. No stated cut-off is given here; in the data, active means normalized absorbance mostly below about 85% (no sharp cut-off); inactive means mostly above about 86%.
These compounds were tested on Vaccinia virus DNA polymerase (E9) processive complex (assay: vaccinia E9 polymerase processive synthesis inhibitors, primary screen, biochemical, absorbance (AID 493162)). Conditions: in vitro processive DNA synthesis, absorbance read-out; stronger effect = lower value; concentration not given here.

Row | Compound | normalized absorbance
1 | Nc1[nH]c(=S)sc1C(=O)Nc1nccs1 | 58.3% (active)
2 | O=C(Nc1nc(-c2ccc(Cl)s2)cs1)C1=COCCO1 | 98.9%
3 | O=c1c(/C=N\O)coc2ccc(F)cc12 | 79.3%
4 | O=c1[nH]c(-c2ccc(F)cc2)nc2ccccc12 | 102%
5 | CC(O)CNC(=O)c1sc2ccccc2c1Cl (stereo unspecified) | 95.9%
6 | Cn1c(C(=O)NC2CCCC2)cc2oc3ccccc3c21 | 104%
7 | O=c1c2ccccc2c(-c2ccccc2)nn1Cc1ccccc1 | 99.7%
8 | CN(C)CCN=c1cc(-c2ccccc2)oc2ccc(Cl)cc12 | 25.3% (active)
9 | O=C(O)CC(c1ccccc1)c1cc(Cl)ccc1O (stereo unspecified) | 73.5% (active)
10 | COc1ccc(C2C(C#N)=C(N)OC(C)=C2C(=O)OCc2ccccc2)cc1 (stereo unspecified) | 102%
11 | CS(=O)(=O)c1nc2ccccc2[nH]1 | 103%
12 | NC(=O)C(Cc1ccccc1)NC(=O)C12CC3CC(CC(C3)C1)C2 (stereo unspecified) | 72.6%
13 | CCOc1cc(/C=C2\SC(=S)N(C(C)C(=O)O)C2=O)ccc1O (stereo unspecified) | 99%
14 | CCOc1ncccc1C(=O)Nc1cccc(C(F)(F)F)c1 | 102%
15 | COc1cc2c3c(c1OC)C1(C=CC(=O)C=C1)CC3[N+](C)(C)CC2 (stereo unspecified) | 75.6%
16 | O=C1/C(=C/c2ccc(N3CCOCC3)cc2)CCc2ccccc21 | 100%
17 | COC(=O)c1c(NC(=O)c2ccc(OC)cc2)sc2c1CCN(C(C)C)C2 | 56.5% (active)
18 | Cc1ccc2cc(CCNC(=O)CCC3CCCC3)c(=O)[nH]c2c1 | 101%
19 | O=C(NCc1cccnc1)c1cc(-c2ccccn2)nc2ccccc12 | 102%
20 | O=C(c1ccc(Cl)cc1Cl)n1c(=O)oc2cc(S(=O)(=O)N3CCCCC3)ccc21 | 101%
21 | Cc1ccc2nc(Nc3ccccc3)cc(C)c2c1 | 100%
22 | CCCn1c[n+](CC(=O)C(C)(C)C)c2ccccc21 | 101%

Row | Compound | normalized absorbance
23 | Cc1cc2cc(CNS(=O)(=O)N(C)C)ccc2n1C | 101%
24 | O=C1CC(c2ccc(Cl)cc2)Sc2nc3ccccc3n21 (stereo unspecified) | 100%
25 | O=C(O)c1ccccc1-c1ccccc1C(=O)Nc1nccs1 | 70.1%
26 | CCOc1cccc(NC(=O)c2cc(=O)c3ccccc3o2)c1 | 100%
27 | CN(C)c1nc(NCc2ccccc2)nc(Nc2ccc(OC(F)(F)F)cc2)n1 | 100%
28 | COC(=O)c1ccc(Cn2nc(C)c(Cl)c2C)cc1 | 92.4%
29 | Nc1ccc(-c2nc3ccccc3[nH]2)c(N)c1 | 99.3%
30 | Cc1nnc(SCC(=O)O)[nH]c1=O | 96.1%
31 | O=C1NC(=Nc2ccc(O)cc2)S/C1=C\c1ccc(Cl)cc1Cl | 100%
32 | Cc1cccc(-n2nc3c(c2NC(=O)/C=C\c2ccco2)CSC3)c1C | 85.2%
33 | O=C(O)CSc1ccc(Br)c2cccc(Cl)c12 | 81.7%
34 | CS(=O)(=O)N1CCN=C1SCc1cccnc1 | 66.5% (active)
35 | C=CCn1c(SCC(=O)Nc2nnc(CC)s2)nnc1-c1cccs1 | 99.4%
36 | Cc1nc(N2CC(C)OC(C)C2)c2c3c(sc2n1)CCC3 (stereo unspecified) | 100%
37 | CCNCC1Cc2ccccc2O1 (stereo unspecified) | 110%
38 | c1ccc2c(c1)[I+]c1ccccc1-2 | 15.1% (active)
39 | O=C(O)CCNC(=O)c1ccc2c(c1)OCCO2 | 102%
40 | O=C(COC(=O)c1n[nH]c2ccccc12)NC(c1ccccc1)c1ccccc1 | 98.6%
41 | CC(C)NC(=O)CN1C(=O)c2cccnc2Oc2ccccc21 | 102%
42 | COc1ccc(C(=O)N2CCN(c3ccc(N4CCOCC4)nn3)CC2)cc1 | 101%
43 | CCOc1ccc(S(=O)(=O)N2CCC(C)CC2)cc1 | 99%
44 | CCN(CC)c1ccc(C=Nc2cc(C)cc(C)c2)cc1 | 100%

Row | Compound | normalized absorbance
45 | c1ccc(-c2cc(NCC3CC3)n3cnnc3n2)cc1 | 98.2%
46 | CC(=O)n1c2ccccc2c2nc(C)sc21 | 45.9% (active)
47 | CCOc1ccc(OCC)c(NC(=O)CCS(=O)(=O)c2ccc(C)cc2)c1 | 91.4%
48 | Nc1ncnc2c1ncn2CCNCc1ccccc1 | 103%
49 | O=C1CN(C(=O)CCC(=O)c2ccc(F)cc2)c2ccccc2N1 | 101%
50 | Cc1nc2ccc(S(=O)(=O)NC(CC(C)C)C(=O)NC3CCCCCC3)cc2s1 (stereo unspecified) | 103%
51 | O=C(O)CCc1nc2cc(Cl)ccc2n(Cc2ccccc2)c1=O | 98.8%
52 | Cc1ccccc1Nc1nn2c(=O)c3ccc(C(=O)NCc4ccccc4Cl)cc3nc2s1 | 96.3%
53 | Cc1ccc2nc(C)c3c(c2c1)N(c1ccccc1)CC3 | 61.5% (active)
54 | O=C(Nc1ccc(-c2nc3ccccc3o2)cc1)c1ccc(Oc2ccccc2)cc1 | 100%
55 | CCN1C(=O)/C(=C/C=C/c2ccco2)C(=O)NC1=S | 64.7% (active)
56 | Cc1cc(S(=O)(=O)N2CCN(Cc3ccccc3)CC2)c(C)cc1Cl | 71.9%
57 | O=C(CCc1nc(-c2ccccc2)no1)N1CCCCC1 | 94.1%
58 | C=CCSc1nc2ccccc2[nH]1 | 89.7% (active)
59 | O=C(NCCc1ccccc1)C(C(=O)c1ccccc1)n1ccccc1=O (stereo unspecified) | 104%
60 | O=S(=O)(Cc1ccc(Cl)cc1)N1CCc2ccccc2C1 | 107%
61 | O=C(CSc1nc2ccc(N=Cc3cc(Br)ccc3O)cc2s1)Nc1ccccc1 | 100%
62 | COc1ccc2nc(C(=O)N3CCN(C)CC3)sc2c1 | 85.1%
63 | O=C(O)CSc1ccc2ccccc2c1Br | 85.4% (active)
64 | O=C(CCNS(=O)(=O)c1ccc2[nH]c(=O)ccc2c1)NC1CCCC1 | 103%
65 | COc1ccc(-n2nc(C(=O)NCC3CCCO3)c3c4ccccc4n(C)c3c2=O)cc1 (stereo unspecified) | 103%
66 | Cc1cc(C(=O)OCC(=O)N2C(C)CCCC2C)c2ccccc2n1 (stereo unspecified) | 106%
